12-LOX inh: Primary qHTS assay for inhibitors of human arachidonate 12S-lipoxygenase (ALOX12): Round 2. AID 1671190, 2021. 580,000 tested, 1.1% active. Potency, µM (doses to about 108 µM), without a hit: at the highest dose activity change, negative = inhibition, most hits filed as inhibitors. Polyunsaturated fatty acid lipoxygenase ALOX12 (Homo sapiens), P18054. purified 12hLO, xylenol orange hydroperoxide absorbance; also: potency is read from the fitted curve at half-maximal effect; % is scaled to controls: 0 for no effect and ±100 for the full control effect
Target sequence (P18054 whole entry, looked up): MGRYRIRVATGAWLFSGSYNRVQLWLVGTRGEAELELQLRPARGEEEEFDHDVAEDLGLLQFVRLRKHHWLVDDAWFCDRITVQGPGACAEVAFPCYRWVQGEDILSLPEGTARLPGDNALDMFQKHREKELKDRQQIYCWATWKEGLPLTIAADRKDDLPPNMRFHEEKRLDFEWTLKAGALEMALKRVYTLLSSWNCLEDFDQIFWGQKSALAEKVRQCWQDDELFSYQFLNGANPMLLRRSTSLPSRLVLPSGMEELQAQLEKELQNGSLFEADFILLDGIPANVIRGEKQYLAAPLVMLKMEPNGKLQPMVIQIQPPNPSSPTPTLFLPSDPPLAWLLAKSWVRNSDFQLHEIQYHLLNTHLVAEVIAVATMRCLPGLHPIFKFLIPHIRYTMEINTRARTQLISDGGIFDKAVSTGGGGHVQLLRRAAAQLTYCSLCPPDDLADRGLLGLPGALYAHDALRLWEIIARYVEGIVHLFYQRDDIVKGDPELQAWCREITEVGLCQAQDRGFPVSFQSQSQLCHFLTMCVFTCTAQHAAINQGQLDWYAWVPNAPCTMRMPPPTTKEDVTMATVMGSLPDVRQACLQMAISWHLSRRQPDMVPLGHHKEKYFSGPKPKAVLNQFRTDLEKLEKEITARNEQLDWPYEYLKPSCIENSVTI
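Purified human 12hLO (150 nM final) in 25 mM Hepes, 0.01% Triton X-100, pH 7.0 was preincubated 15 min at room temperature with compound. Then 40 uM arachidonic acid was added, 30 min. Hydroperoxide was read by Fe-XO absorbance ratio 573/405 nm.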
a7 integrin act: qHTS for Activators of Integrin-Mediated Alleviation for Muscular Dystrophy | alpha7betagal myoblasts, beta-gal FDG fluorescence, 48 h | Potency, µM (series often up to 38.3 µM), for inactives: at the top dose activation, actives largely listed as activators | 350,000 tested, 0.064% active | AID 624291, 2012;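 also: potency is read from the fitted curve at half-maximal effect; 100% = response of the positive control SU9516; nearly all actives have a fitted effect of over 60% in size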
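Alpha7betagal+/- myoblasts (passage 13) were plated 16-24 hr, then exposed to compounds (1:260 dilution of DMSO stock) for 48 hours at 37C. After MPER lysis, β-galactosidase reporter activity was read as FDG fluorescence (ex 480/em 540) after 30 minutes.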
IL2 activator: qHTS of IL-2 Activators | IL-2 activation reporter assay, cell-based qHTS; stimulated with anti-CD3/CD4/CD28 beads; in transgenic mouse T cells | activation, % (series mostly up to about 46 µM) | 360,000 tested, 0.065% active | AID 652025, 2013; in the data active = activation above about 50%; inconclusive = mostly about 30% to 49%; also: 0% is about no effect
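Unstimulated transgenic mouse T cells preincubated 60 min with compound, then stimulated with anti-CD3/anti-CD4-coated beads plus anti-CD28 for 18 h at 37 degrees C. IL-2 response read as EGFP and DsRed fluorescence by plate cytometry.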
Nrf2 ARE act: qHTS of Nrf2 Activators | AREc32 ARE-luciferase reporter (MCF7-derived line), luminescence, 24 h | Potency, µM (titrated, usually from 46.1 µM), for the others: at the top dose activation, hits mostly activators | 410,000 tested, 0.31% active; also: potency is read from the fitted curve at half-maximal effect; % of control where 0% means no effect; nearly all actives have a fitted effect of over 65% in size
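For detection, Steady-Glo was added and plates sat 30 min at RT; before that, AREc32_Fluc cells grown overnight in OPTI-MEM/5% FBS had been treated with 23 nL compound for 24 hr at 37 deg C.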
uPA generation: qHTS for Inhibitors of Cell Surface uPA Generation; 330,000 tested, 0.31% active; cell surface uPA generation assay, qHTS; Potency, µM (series often up to 38.3 µM), for inactives: at the top dose activity change, negative = inhibition, actives largely listed as inhibitors; active = well fitted inhibition curve with a large enough effect; inconclusive = small, poorly fitted or top-dose-only effect; inactive = no such curve, though single readings can be large or run the other way; tested in mouse RAW 264.7 cells; also: potency is read from the fitted curve at half-maximal effect; % is scaled to controls: 0 for no effect and ±100 for the full control effect; nearly all actives have a fitted effect of over 55% in size
Starred values were filed as active, the others as inactive; ? = inconclusive; . = not tested or not shown; [ ] = another dose, or the depositor's remark. In the library only some 1.5% were active in any assay of this set; here they are far more common. Unless noted, calls follow the shape of the dose curve; as a rule, active = well fitted curve in the direction sought with a large enough effect; inconclusive = small, poorly fitted or top-dose-only effect, or another doubt; inactive = no such curve, though single readings can be large; an effect the other way counts as inactive or inconclusive.

SMILES | 12-LOX inh | a7 integrin act | IL2 activator | Nrf2 ARE act | uPA generation
Clc1cccc(Cc2c(-c3ccccc3)nc3c4ccccc4ccn23)c1 | 2% | . | 0 | 5µM* | .
Cc1ccsc1/C=C/c1ccc2cccc(O)c2n1 | -25% | -60% | -4 | ? | .
Cc1noc(C)c1-c1nccc(NCc2cccnc2)n1 | -19% | . | . | . | .
CC(C)=C1C(=O)NN(c2ccc(C)c(Cl)c2)C1=O | 50µM* | 15% | 0 | 3% | -2%
CN1C(=O)C(NC(=O)C(=O)NCc2ccncc2)c2ccccc21 (configuration not stated) | -49% | . | . | . | .
O=c1oc2ccc(Cl)cc2cc1-c1csc(Nc2ccccc2)n1 | 20µM* | . | . | . | .
CCOc1cc(/C=C/C(=O)c2ccccc2Cl)cc(Cl)c1O | 35µM* | . | . | . | .
CCC(CO)Oc1cc(NCc2ccc(Cl)cc2)c2ncn(C(C)C)c2c1 (configuration not stated) | -17% | -4% | 0 | -2% | -12%
CCc1cccc2sc(N3CCN(C(=O)c4ccc([N+](=O)[O-])o4)CC3)nc12 | . | -14% | -3 | ? | 7.9µM*
CN(C)Cc1ccccc1-c1cc(Nc2ccccc2)ncn1 | -9% | . | . | . | .
CN1C(=O)/C(=C/c2ccc(OC(=O)c3ccco3)cc2)SC1=S | -16% | -18% | 56* | 3% | 5%
CNc1ncncc1-c1ccc(C(=O)N(C)C)cc1 | 32µM* | . | . | . | .
COCc1cc(Sc2ccc(Cl)cc2)nc(C)n1 | 2% | -14% | -1 | 0% | -3%
c1cncc(-c2csc(-c3cccnc3)n2)c1 | 7% | -1% | -4 | -1% | -26%
CCOC(=O)c1c(C)[nH]c(C)c1C(=O)COC(=O)/C=C/c1cccc(F)c1 | 0% | -40% | 0 | 8% | 3%
COc1ccccc1NC(=S)NCCSc1ccc(C)cc1 | 45µM* | -12% | -5 | 0% | -6%
CCOc1ccccc1C(C(=O)O)N1CCN(Cc2csc(C)n2)CC1 (configuration not stated) | 61% | . | . | . | .
CC1CCc2sc(C(=O)NC3CCCCC3)cc2C1 (configuration not stated) | 496% | -1% | 2 | 4% | 11%
O=c1c(-c2ccco2)[n+]([O-])c2ccccc2n1OCc1ccccc1 | 40µM* | 29% | -2 | 3.2µM* | ?
O=C(O)CCNC(=O)c1cc(-c2ccccc2)nc2ccccc12 | -4% | . | . | . | .
CCSC(SCC)C(O)C(O)C(O)CO (configuration not stated) | 19% | . | . | . | .
O=Cc1cccc2c1OCCO2 | 7.1µM* | . | . | . | .
C=C(C)CN=c1scc(C)n1/N=C/c1ccco1 | -20% | 12% | -2 | 13µM* | -7%
O=C(O)c1ccc(-c2sc(Nc3ccccc3)n[n+]2-c2ccccc2)cc1 | ? | 8% | 0 | 6% | 16%
Fc1ccccc1-n1c(C23CC4CC(CC(C4)C2)C3)n[nH]c1=S | 14µM* | . | . | . | .
SMILES | 12-LOX inh | a7 integrin act | IL2 activator | Nrf2 ARE act | uPA generation
O=C1NC(=S)/C(=C\c2ccc(-c3ccccc3Cl)o2)S1 | 35µM* | 23% | 0 | 6% | 3%
COc1ccc(Oc2c(Cl)cnn(-c3ccc(C)cc3)c2=O)cc1 | 14% | -50% | 0 | 13µM* | -7%
Cc1ccccc1Nc1nc(-c2sc(NC(=O)c3ccco3)nc2C)cs1 | 7.9µM* | -5% | 1 | 5% | 4%
O=C(CC(=O)c1cc(Cl)ccc1O)c1ccccc1 | -7% | -53% | 0 | ? | -29%
CCC(CC)C(=O)N1CC(c2nnc(-c3ccc(C)cc3)o2)C2(CCOCC2)C1 (configuration not stated) | 14% | . | . | . | .
CCOC(=O)CSc1ccc2nnc(-c3cccnc3)n2n1 | 32µM* | 31% | 0 | -1% | 21%
Cn1c(/C(C#N)=C/c2ccccc2Br)nc2ccccc21 | -13% | . | . | 8.9µM* | .
C/C(=N\Nc1ccc([N+](=O)[O-])cc1)c1ccc(N)cc1 | ? | -17% | 0 | 8% | 4%

Screening results (PubChem)
